Screening data (PubChem BioAssay)
Shown are actives, neighbours in structure and some others; about 19% of the full set was active somewhere.
IL1B secr inh: inflammasome signaling inhibition, IL-1 beta readout | activity change, % at 57.5 µM | AID 743279 | actives 4.7% (n = 360,000) | THP-1 LPS/ATP IL-1B secretion, AlphaLISA, 16 h; active compounds read low; in the data active = activity change below about -50%; inconclusive = mostly about -30% to -49%
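THP-1 cells pretreated 1 hr with compounds (up to 57.5 uM final), then stimulated with LPS (250 ng/mL final) plus ATP (1.25 mM final); secreted IL-1B measured by AlphaLISA after 16 hr, decreased signal indicating inhibition.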
TDP1 cell noCPT: qHTS for Inhibitors of human tyrosyl-DNA phosphodiesterase 1 (TDP1): qHTS in cells in absence of CPT | DT40 Tdp1-/- hTDP1 cells, no CPT, ATP luminescence, 48 h | actives 15% (n = 420,000) | Potency, µM (highest dose often 46.2 µM), for inactives: top-dose activity change, negative = growth inhibition, hits mostly inhibitors; also: potency is read from the fitted curve at half-maximal effect; nearly all actives have a fitted effect of over 55% in size
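Growth of hTDP1-complemented DT40 Tdp1-knockout cells is measured by ATP luminescence after at least 48 hr compound exposure at 37 °C, with DMSO substituting for the 20 nM CPT used in the parallel screen.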
HT1080 IDH1KD tx: toxicity to HT-1080 IDH1 knockdown cells (counter line) | HT-1080 IDH1 knockdown viability, ATP luminescence, 48 h | Potency, µM (titrated, usually from 46.1 µM), for inactives: at the highest dose activity, negative = toxicity, usual class: cytotoxic | actives 2% (n = 360,000) | AID 686971;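 also: potency is read from the fitted curve at half-maximal effect; 0% = DMSO wells and -100% = cell-free medium wells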
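IDH1KD HT-1080 cells, 750/well, RPMI + 5% FBS; compound pinned after 2 h settling; 48 h, 37 °C; CellTiter-Glo luminescence; % activity normalised to DMSO and no-cell wells; curves fitted, classed by r2 and efficacy.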
HT1080-NT tox: kills 2HG-producing HT-1080-NT fibrosarcoma cells; Potency, µM (top dose mostly 46.1 µM), for inactives: at the top dose activity, negative = less viability, hits mostly cytotoxic; actives 1.6% (n = 360,000); AID 686970; HT-1080-NT fibrosarcoma viability, CellTiter-Glo ATP luminescence, 48 h;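 also: NT is the 2HG producing partner of a matched IDH1 knockdown line; potency is read from the fitted curve at half-maximal effect; 0% = DMSO-treated cells and -100% = media-only wells without cells; nearly all actives have a fitted effect of over 55% in size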
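Viability of the 2HG-overproducing fibrosarcoma line after 48 hours of compound exposure at 37 degrees C was determined by luminescence with CellTiter-Glo, and concentration-effect curves were then fitted and categorized.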
TDP1 cell CPT: DT40-hTDP1 cell growth loss with CPT. chicken DT40 Tdp1-/-;hTDP1 cells + 20 nM CPT, ATP luminescence, 48 h. AID 686979. actives 12% (n = 420,000). Potency, µM (series often up to 46.2 µM), for the others: at the highest dose activity change, negative = growth inhibition, usual class: inhibitors; also: potency is read from the fitted curve at half-maximal effect; nearly all actives have a fitted effect of over 55% in size
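Chicken DT40 Tdp1-/- cells stably complemented with human TDP1 were seeded at 400 cells/well in medium containing 20 nM camptothecin, exposed to pin-transferred compounds, and grown at 37 °C for at least 48 hr. Viability was read as ATP luminescence.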
Starred values were filed as active, the others as inactive; ? = inconclusive; . = no result shown; [ ] = remark or other dose. Unless noted, calls follow the shape of the dose curve; as a rule, active = well fitted curve in the direction sought with a large enough effect; inconclusive = small, poorly fitted or top-dose-only effect, or another doubt; inactive = no such curve, though single readings can be large; an effect the other way counts as inactive or inconclusive. Unless noted, % is scaled to controls: 0 for no effect and ±100 for the full control effect.

SMILES	IL1B secr inh	TDP1 cell noCPT	HT1080 IDH1KD tx	HT1080-NT tox	TDP1 cell CPT
O=C(NCc1ccco1)c1cc(S(=O)(=O)N2CCCc3ccccc32)ccc1Cl	0	13µM*	0%	-3%	15µM*
CC(C)CCN1CCN(Cc2coc3ccccc3c2=O)CC1CCO (stereo not drawn)	30	-22%	-6%	-2%	-2%
CSc1ncc(CN2CCCC(C(=O)Nc3ccc(-c4ccco4)cc3)C2)cn1 (stereo not drawn)	7	?	-5%	7%	?
COc1ccc(C(=O)/C=C/Nc2ccc(S(N)(=O)=O)cc2)cc1OC	-7	?	-2%	-3%	-17%
O=C(NCCC1=CCCCC1)C1CCCN(c2nc3ccccc3o2)C1 (stereo not drawn)	-11	?	-1%	11%	?
Cn1c(=O)c2c(nc(NCCc3ccccc3)n2Cc2ccc(F)cc2)n(C)c1=O	-5	5.2µM*	-25%	-15%	3.7µM*
COc1cc2oc(=O)cc(-c3cccc(-c4cccc(C)c4)c3)c2c(OC)c1OC	28	23µM*	?	?	?
COc1cc(C)c(CN2CCC(Cc3ccccc3)CC2)cc1C	?	?	-7%	-17%	?
COc1ccc2[nH]c(=O)c(C(c3nnnn3CC3CCCO3)N3CCCCC3)cc2c1 (stereo not drawn)	0	-3%	8%	10%	5%
CCC(CC)C(=O)N(C)c1c(C)nc2c(OCc3ccc(OC(F)F)cc3)cccn12	-10	12µM*	-3%	-20%	12µM*
O=C(NCCCN1CCN(CCCNC(=O)c2cccc([N+](=O)[O-])c2)CC1)c1cccc([N+](=O)[O-])c1	-6	?	5%	7%	2%
CCn1cc(C(=O)N2CCN(c3cccc(C)c3)C(C)C2)c(=O)c2cc(S(=O)(=O)N3CCOCC3)ccc21 (stereo not drawn)	.	?	.	.	-15%
Cc1cc(C)n2nc(-c3ccc(F)cc3)cc2n1	23	-21%	0%	-2%	-21%
CCOC(=O)N(C)c1c(CC)nc2c(OCc3ccc(Cl)cc3Cl)cccn12	0	23µM*	?	?	?
O=C(c1cc(C(=O)N2CCCC2)cc([N+](=O)[O-])c1)N1CCCC1	5	7%	1%	0%	3%
Cc1nn(CCCC(=O)NCCc2ccccc2)c(C)c1[N+](=O)[O-]	-5	?	14%	?	6%
CCn1c(SC(C)C(=O)Nc2ccc3c(c2)OCCO3)nnc1C1CC1 (stereo not drawn)	22	27%	-2%	-2%	1%
O=C(NCc1cccc(Cl)c1)c1ccc(S(=O)(=O)Nc2cccc(C(F)(F)F)c2)cc1	-78*	?	-18%	-16%	?
CCN(CC)c1ccc(/C=N/NC(=O)c2nnn(-c3nonc3N)c2C(C)C)c(O)c1	80	3.3µM*	1.3µM*	?	5.8µM*
CCN(CC)CCCNC(=O)c1c(C)oc2ncnc(N3CCOCC3)c12	.	5%	.	.	8%
Cc1c(C(=O)O)oc2ccc(S(=O)(=O)NCCC3=CCCCC3)cc12	70	-16%	-7%	2%[9.24 µM]	-3%
CCCSCCCNC(=O)C1CCN(C(=O)c2cc3sccc3n2C)CC1	.	21µM*	.	.	21µM*
Cc1ccc(-c2cc(-c3ccccc3)nc(NN)n2)cc1	-27	-22%	?	?	?
Cc1cc(C)c(S(=O)(=O)N/N=C/c2ccc([N+](=O)[O-])o2)c(C)c1	-3	?	2%	-13%	23µM*
O=C(NC(c1ccccc1)c1ccsc1)C1CCN(Cc2ccc(Oc3ccccc3)cc2)CC1 (stereo not drawn)	?	18µM*	15µM*	18µM*	?
CC1(C)C(=O)N(CCN2CCC(C(=O)c3ccc(F)cc3)CC2)c2ccccc21	-3	15µM*	-22%	-9%	13µM*
O=C1CC(NCc2ccc(F)cc2)C(=O)N1c1ccccc1 (stereo not drawn)	-11	0%	3%	7%	-10%
N#Cc1cccc(NC(=O)c2cc(C3CCCCN3S(=O)(=O)c3cccc4cccnc34)on2)c1 (stereo not drawn)	-1	18µM*	-9%	0%	?
